USP28 block: human USP28 deubiquitinase inhibition; inhibition, % at 25 µM; hit rate 3% among 47,000; AID 1645857; Q96RU2; purified USP28, Ub-rhodamine cleavage fluorescence, 30 min
USP30 inh: blocks human USP30 ubiquitin-rhodamine cleavage; purified USP30, Ub-rhodamine cleavage fluorescence; hit rate 5.3% among 47,000; Q70CQ3; inhibition, % at 25 µM; AID 1645860
Target sequence (Q70CQ3 whole entry, looked up): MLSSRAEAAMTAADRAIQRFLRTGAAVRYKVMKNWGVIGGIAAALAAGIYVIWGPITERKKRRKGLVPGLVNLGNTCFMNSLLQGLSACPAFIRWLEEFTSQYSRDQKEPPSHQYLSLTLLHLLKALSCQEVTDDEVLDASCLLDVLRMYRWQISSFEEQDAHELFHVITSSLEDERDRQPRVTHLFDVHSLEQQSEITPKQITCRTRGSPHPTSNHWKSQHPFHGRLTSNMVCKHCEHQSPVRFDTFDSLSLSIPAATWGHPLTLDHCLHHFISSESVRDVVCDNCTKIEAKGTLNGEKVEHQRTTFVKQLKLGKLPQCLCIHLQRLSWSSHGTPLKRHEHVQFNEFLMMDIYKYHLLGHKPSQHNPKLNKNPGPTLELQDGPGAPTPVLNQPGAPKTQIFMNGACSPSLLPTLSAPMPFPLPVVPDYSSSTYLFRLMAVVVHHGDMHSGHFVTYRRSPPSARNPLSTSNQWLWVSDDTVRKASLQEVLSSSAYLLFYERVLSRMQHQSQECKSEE
USP17 block: human USP17-like deubiquitinase inhibition; inhibition, % at 50 µM; A8MUK1; purified USP17, Ub-rhodamine cleavage fluorescence, 3 h; hit rate 6.5% among 47,000
Starred values were filed as active, the others as inactive; · = no result given. Sampled rows, rich in hits. Any-hit rate of the full collection: about 11%. No stated cut-off is given here; in the data, active means inhibition above about 30%; inactive means the rest.

SMILES	USP28 block	USP30 inh	USP17 block
CC(=O)Nc1ccc2nc(NC(=O)c3cc(C)n(C)n3)sc2c1	-2.6	3.8	-9.7
Cc1ccccc1C1CC(=O)Nc2c1c(C)nn2-c1ccc2nnc(C)n2n1 (stereo not drawn)	18.4	29.4	11.1
Cc1cccc(CCNC(=O)CCc2nnc3n(CCc4ccccc4)c(=O)c4ccccc4n23)c1	1.7	39.0*	22.5
CC(C)CNC(=O)c1cc(-c2ccn(C3CCCC3)n2)n2ccccc12	-38.5	-218.5	-30.3
COc1c(O)cc2cc(C)oc(=O)c2c1O	7.9	35.8*	6.6
CC1(C)CC(=O)N(CC(=O)NCc2ccco2)c2ccccc2S1(=O)=O	4.2	-3.6	-2.6
COc1ccc(-c2nc(Cn3c(=O)n(C(C)C)c(=O)c4ccccc43)c(C)o2)cc1	8.8	5.9	10.6
CN(C)S(=O)(=O)c1cccc(C(=O)Nc2cccc(-c3nnc4n3CCCCC4)c2)c1	23.5	-0.2	-2.9
Cc1ccc(Cn2c(CO)cnc2SCC(=O)Nc2ccc3c(c2)OCCO3)cc1	10.8	-15.7	-10.5
CN1CCc2nnc(C3CCN(S(=O)(=O)c4ccccc4)CC3)n2CC1	-14.7	-18.1	-7.6
CCC(C(=O)NCCc1cn2cccc(C)c2n1)c1ccccc1 (stereo not drawn)	-6.0	-3.4	-8.7
COc1ccc(N2CC(C(=O)N3CCOCC3)CC2=O)c(OC)c1 (stereo not drawn)	3.3	-2.0	-0.8
COc1ccc(C(=O)c2c[nH]c(C(=O)NCCCn3ccnc3)c2)cc1	14.3	32.7*	17.7
O=C(CN(Cc1ccccc1Cl)S(=O)(=O)c1ccc(Cl)cc1)N1CCN(c2ccccc2)CC1	11.3	16.8	-0.7
Cc1cc(=O)n(CC(=O)Nc2cccc(F)c2)c(N2CCCC2)n1	1.0	-6.7	-6.9
COc1cc(N)c(Cl)cc1C(=O)OCC(=O)Nc1ccc(N2CCOCC2)cc1	3.1	5.4	38.1*
Cc1cc(C)c(NC(=O)Cc2c(C)nc3c(-c4ccccc4)c(C)nn3c2C)c(C)c1	17.7	34.7*	21.6
CCOc1ccc(-c2ccc3nnc(SCC(=O)Nc4cccc(C(C)=O)c4)n3n2)cc1	43.4*	47.8*	61.5*
Cc1ccc(C(C(=O)NC2CCCC2)N(Cc2ccccc2Cl)C(=O)c2ccco2)cc1 (stereo not drawn)	3.4	20.5	-14.4
CC(NC(=O)c1ccc(-c2ccc(F)cc2)o1)c1ccccc1 (stereo not drawn)	-12.7	-83.4	-3.9
COc1ccccc1NC(=O)c1cc(S(=O)(=O)NC2CCCC(C)C2C)ccc1F (stereo not drawn)	8.4	19.5	2.6
COc1ccc(C)cc1N(C)C(=O)c1noc2c1CCc1sccc1-2	22.4	30.4*	20.9
O=C(Cc1nc(-c2cccnc2)n[nH]1)Nc1ccc(F)c(F)c1	0.1	-20.2	-9.9
Cc1cc(=O)c2c(O)oc(O)c3c(O)cc(=O)c1c32	9.0	-117.9	68.3*
O=C(Cn1c(=O)n(CCC(=O)NC2CCCC2)c(=O)c2ccccc21)Nc1ccc(Br)cc1F	-12.9	-19.0	-7.5
SMILES	USP28 block	USP30 inh	USP17 block
CC(=O)Nc1ccc(-n2cnc(C(=O)N3CCCC(C)C3)c2)nc1 (stereo not drawn)	6.5	41.2*	11.1
COc1ccc(-c2noc(-c3ccc(N4CCC5(CC4)OCCO5)nn3)n2)cc1	-3.0	-66.2	44.6*
CCOC(=O)c1ccc(NC(=O)Cn2cnc3c(nnn3-c3cccc(Cl)c3)c2=O)cc1	-10.8	12.5	32.7*
Cn1c(N2CCN(C(=O)CC3CCCC3)CC2)cc(=O)n(C)c1=O	-15.3	0.0	·
Cc1c(C(=O)N(C)c2ccccc2)nnn1-c1ccc2noc(-c3ccccc3)c2c1	10.9	6.4	0.0
COc1ccc(NC(=O)CN2C(=O)c3ccccc3Sc3ccc(C(=O)N4CCCC4)cc32)c(OC)c1	29.1	48.6*	54.6*
COc1cccc(CNCC(=O)N2CCC(Cc3ccccc3)CC2)c1	-1.2	7.3	-3.3
CC(C)(C)c1ccc(S(=O)(=O)N2CCN(Cc3nc4ccccc4c(=O)[nH]3)CC2)cc1	-10.3	-13.0	-0.6
Cc1cc(=O)n2nc(-c3cccs3)nc2n1CC(=O)Nc1cccc(C(F)(F)F)c1	4.9	-11.3	5.4
CCCN1C(=O)c2cc3sc(CC)cc3n2CC1(C)C(=O)NC1CCCCC1 (stereo not drawn)	-20.3	-5.8	-11.0
O=C(Cn1cnc2sccc2c1=O)N1CCc2ccccc21	18.8	-25.6	26.9
COc1cnc(-c2ccccn2)nc1Sc1cccc(C(F)(F)F)c1	2.0	17.8	-24.8
CCCNC(=O)c1cc2c(=O)n3ccccc3nc2n1Cc1ccccc1	2.8	-1.6	10.0
CCCN1C=NS(=O)(=O)c2cc(C(=O)Nc3cc(Cl)ccc3OC)ccc21	10.1	35.0*	16.1

Compound activity (PubChem)
